The list is not random: actives were taken first. Their share in the collection is about 3.4%.
GCN5L2 inh = qHTS Assay for Inhibitors of GCN5L2; hit rate 0.21% among 390,000; Histone acetyltransferase KAT2A (Homo sapiens), Q92830; GCN5L2 HAT assay, ThioGlo1 CoA-SH fluorescence; Potency, µM (series often up to 58.9 µM), actives largely listed as inhibitors
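GCN5L2 (20 nM) in 50mM HEPES pH 7.5, 0.1mM EDTA, 0.01% Tween-20 preincubated 15 min with compounds at room temperature. Reaction started with H3(1-25) 75uM, acetyl-CoA 70uM, ThioGlo1 50uM; CoA-thiol fluorescence (Ex340/Em540) read at 0 and 20 min.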
Mito fusion act = qHTS Assay for Small Molecule Inhibitors of Mitochondrial Division or Activators of Mitochondrial Fusion; S. cerevisiae fusion-defective mutant growth rescue, CellTiterGlo 48 h; Potency, µM (doses to about 46.1 µM), usual class: activators; hit rate 0.23% among 320,000; further: nearly all actives have a fitted effect of over 45% in size
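Compounds are tested for their ability to restore growth of mitochondrial fusion-defective yeast strains at non-permissive 37C in YPEG medium over 48 hours. Viability is quantified by luciferase luminescence.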
PKM2 activator = qHTS Assay for Activators of Human Muscle isoform 2 Pyruvate Kinase | Pyruvate kinase PKM (Homo sapiens), P14618 | purified PKM2, Kinase-Glo ATP luminescence, activation; response scale: 0% is enzyme alone, no compound | Potency, µM (top dose mostly 57.5 µM), usual class: activators | hit rate 0.34% among 260,000; further: nearly all actives have a fitted effect of over 55% in size
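Purified hPK-M2 (>95% pure) converted ADP (0.1 mM final) to ATP with 0.5 mM PEP in 50 mM imidazole pH7.2, KCl, MgCl2, Tween 20, BSA; 1 h at room temperature. ATP detected by Kinase-Glo luminescence.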
VDR inhibitor = Inhibitors of the vitamin D receptor (VDR): qHTS | Vitamin D3 receptor (Homo sapiens), P11473 | VDR-SRC2-3 peptide fluorescence polarization, 2 h | Potency, µM, actives largely listed as inhibitors | hit rate 0.93% among 400,000 | AID 504847, 2011
Target sequence (P11473 whole entry, looked up): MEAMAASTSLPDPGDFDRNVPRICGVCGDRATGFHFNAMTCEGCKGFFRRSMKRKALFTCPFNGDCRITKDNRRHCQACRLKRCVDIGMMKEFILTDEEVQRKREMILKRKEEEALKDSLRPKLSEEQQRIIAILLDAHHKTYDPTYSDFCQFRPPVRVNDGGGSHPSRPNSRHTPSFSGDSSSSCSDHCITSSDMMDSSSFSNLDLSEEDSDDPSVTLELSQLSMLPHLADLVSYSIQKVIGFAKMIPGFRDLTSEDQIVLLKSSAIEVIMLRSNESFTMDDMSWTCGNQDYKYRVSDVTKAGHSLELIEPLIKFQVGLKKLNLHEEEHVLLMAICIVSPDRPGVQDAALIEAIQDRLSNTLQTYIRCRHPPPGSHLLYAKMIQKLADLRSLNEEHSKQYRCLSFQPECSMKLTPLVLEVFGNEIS
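The screen uses fluorescence polarization to detect compounds that interfere with recruitment of the SRC2-3 coactivator peptide to VDR; plates are read after 2 h at room temperature.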
PLK1 PBD block = qHTS for Inhibitors of PLK1-PDB (polo-like kinase 1 - polo-box domain): Primary Screen; Serine/threonine-protein kinase PLK1 (Homo sapiens), P53350; Plk1 PBD binding of FITC phosphopeptide, fluorescence polarization; Potency, µM, actives largely listed as inhibitors; hit rate 2.8% among 360,000; AID 720504, 2013; further: series mostly up to about 57 µM; nearly all actives have a fitted effect of over 65% in size
GLS inhibitor = qHTS for Inhibitors of Glutaminase (GLS); Glutaminase kidney isoform, mitochondrial (Homo sapiens), O94925; GLS enzymatic activity, qHTS titration; Potency, µM (titrated, usually from 45.5 µM), hits mostly inhibitors; hit rate 0.21% among 410,000
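Compounds were pin-transferred onto hKGA, after which L-glutamine (1 mM solution) and a detection mix of glutamate oxidase, HRP and Amplex Red were added. Initial and 30 min RT fluorescence reads were collected.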
Of the large screens only hits and unclear results are named; the others gave an inactive call. The call rests on the fitted dose curve; in most records, active means well fitted curve in the direction sought with a large enough effect; inconclusive means small, poorly fitted or top-dose-only effect, or another doubt; inactive means no such curve, though single readings can be large; an effect the other way counts as inactive or inconclusive.

S=c1[nH]c2cc(Cl)ccc2s1	PLK1 PBD block 1.89µM
CC(C)NC(=O)CN1CCN(C(c2cc3ccccc3o2)c2nnnn2C(C)(C)C)CC1 (stereo unspecified)	none (no result: GCN5L2 inh, Mito fusion act, PKM2 activator, VDR inhibitor)
Cc1cccc(-c2nsc(SCC(=O)Nc3nccs3)n2)c1	PLK1 PBD block 18.9µM
O=C(c1nc2ccccn2c1CN1CCCC(OCc2ccccc2)C1)N1CCCC1 (stereo unspecified)	none
CCCCN=c1scc(-c2ccc3c(c2)NC(=O)CO3)n1N=C1CCCC1	PLK1 PBD block 17µM
CC(C)OC(C)C	none (no result: Mito fusion act, PKM2 activator, PLK1 PBD block, GLS inhibitor)
CCN(/C(N)=N/c1nc(C)cc(C)n1)c1ccccc1	VDR inhibitor inconclusive, PLK1 PBD block 26.7µM
O=c1c(C(c2ccc(O)cc2)c2c(O)nc3n(c2=O)CCCS3)c(O)nc2n1CCCS2	VDR inhibitor 50µM, PLK1 PBD block 12µM
Cc1cc(C)c(C(=O)CSc2nnc(N)s2)cc1C	VDR inhibitor inconclusive, PLK1 PBD block 9.5µM
CCn1c(COc2ccc(Cl)cc2)nnc1SC1CCc2ccccc2C1=O (stereo unspecified)	Mito fusion act 18µM
CN1CCN(NC(=O)c2ccc(Br)s2)CC1	VDR inhibitor inconclusive, PLK1 PBD block 29.9µM
Cc1ccc(C(=O)c2cc(O)c(O)c([N+](=O)[O-])c2)cc1	none (no result: GCN5L2 inh, Mito fusion act, PKM2 activator, VDR inhibitor, PLK1 PBD block)
COc1cc(OC)cc(C(=O)Nc2ccc([N+](=O)[O-])cn2)c1	VDR inhibitor inconclusive, PLK1 PBD block 27µM
CN(C)S(=O)(=O)c1ccc(N2CCCC2)c(C(=O)N2CCN(S(=O)(=O)c3ccc(F)c(F)c3)CC2)c1	none (no result: GCN5L2 inh, Mito fusion act, PKM2 activator)
OCC1(CCc2ccccc2)CCN(Cc2cccn2-c2cccnc2)CC1	none
Cc1ccc(CNC(=O)C2c3ccccc3C(=O)N3CCc4ccccc4C23)o1 (stereo unspecified)	PKM2 activator 10µM, VDR inhibitor inconclusive
COc1ccc2c(CC(=O)OCC(=O)N3CCc4ccccc43)coc2c1	VDR inhibitor inconclusive, PLK1 PBD block 27µM
CCOC(=O)Cc1csc(N/C(=N/S(=O)(=O)c2ccc(Cl)cc2)c2ccccc2)n1	VDR inhibitor inconclusive, PLK1 PBD block 21.2µM
O=S1(=O)C=C(Sc2nc3ccccc3s2)c2ccccc21	VDR inhibitor 13µM, PLK1 PBD block 2.7µM
Cc1ccc(OCCN2C(=O)c3ccccc3C2=O)cc1	GLS inhibitor inconclusive
Cc1coc2c1C(=O)C(=O)c1c-2ccc2c(C)cccc12	VDR inhibitor inconclusive, PLK1 PBD block inconclusive
CCCC(=O)Oc1c(Sc2ccc(Cl)cc2)c(C)nn1-c1ccccc1	VDR inhibitor 50µM (no result: Mito fusion act, PKM2 activator, PLK1 PBD block)
CC1=C(C(=O)Nc2cccnc2)C(c2cccc(F)c2)n2nc(SCc3ccccc3)nc2N1 (stereo unspecified)	none (no result: Mito fusion act, PKM2 activator, PLK1 PBD block)
Cc1ccc(-n2nc(C)c3c2NC2=C(C(=O)CC(C)(C)C2)C3c2ccccc2OCC(=O)O)cc1 (stereo unspecified)	PLK1 PBD block 27µM, GLS inhibitor inconclusive
Cc1cc(C(=O)CN2C(=O)c3cccc(N)c3C2=O)c(C)n1Cc1cccs1	PLK1 PBD block 3.36µM, GLS inhibitor inconclusive
CN(CC(=O)Nc1n[nH]c(=S)s1)S(=O)(=O)c1cccc2cccnc12	GCN5L2 inh inconclusive, PLK1 PBD block 30µM, GLS inhibitor inconclusive (no result: PKM2 activator)
COc1ccc(NC(=O)CSc2cn[nH]n2)c(OC)c1	none
COc1ccc(C(=O)/C=C/C(=O)N(Cc2ccc3c(c2)OCO3)C(C(=O)NC2CCCCC2)c2ccncc2)c(O)c1 (stereo unspecified)	none
CCc1noc(C)c1C(=O)OC(C)C(=O)Nc1cc([N+](=O)[O-])ccc1OC (stereo unspecified)	none (no result: PKM2 activator)
